Screens (PubChem BioAssay)
This is a sample that favours compounds with a hit; in the whole collection about 1.1% have one here.
Casp6 inh – inhibitors of human caspase-6; P55212; purified caspase-6, Z-VEID-R110 cleavage fluorescence; inhibition, % at 12.5 µM; 350,000 tested, 0.53% active; AID 686996;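 active = mean inhibition across replicates at least about 35%, with every replicate also reaching that limit, limit read from the data; inconclusive = only one of the two criteria met; inactive = neither criterion met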;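 also: 0% = median of neutral control wells and 100% = no fluorescence left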
Glyco luc inh – N-linked glycosylation inhibition | D54 ERlucT glycosylation luciferase reporter, 24 h; percent of 100 nM tunicamycin response | reporter increase, % at 12.5 µM | 360,000 tested, 0.23% active;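 active = mean luciferase reporter signal, scaled so untreated is 0 and the glycosylation-blocking control 100, at or above a set limit in every replicate; inconclusive = mean reaches the limit but not every replicate does; inactive = mean below the limit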;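 also: luciferase carries N-glycosylation sites so blocking glycosylation raises the light; 0% = median of neutral control wells and 100% = median of 100 nM tunicamycin wells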
HDAC3 inhib – human HDAC3 inhibition | 320,000 tested, 0.15% active | AID 2718 | recombinant HDAC3, fluorogenic peptide/trypsin coupled, fluorescence | inhibition, % at 8.3 µM | O15379; in the data active = inhibition above about 26%, passing the limit was not always enough; inconclusive = no clear call, values can overlap the other calls
NSD2 inh – inhibitors of human histone methyltransferase NSD2; O96028; NSD2 peptide methylation, AlphaScreen, 120 min; inhibition, % at 12.5 µM; 310,000 tested, 0.54% active; AID 743445; in the data active = inhibition above about 50%
C-LANA FP – inhibitors of KSHV LANA C-terminal domain DNA binding. MBP-C-LANA/FAM-LBS DNA binding, fluorescence polarization. inhibition, % at 9 µM. 340,000 tested, 0.078% active. AID 504423;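 active = highest replicate inhibition at or above 60% at 9 µM, even if other replicates fall short; inactive = all replicates below 60% inhibition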;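 also: 0% = neutral control wells and 100% = 4 µM acridine orange control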
Keap1 Nrf2 FP – Keap1-Nrf2 (human) interaction inhibition | Q14145 | Keap1 Kelch-Nrf2 peptide fluorescence polarization, 1536-well | inhibition, % at 9.4 µM | 340,000 tested, 0.15% active; in the data active = inhibition above about 12%; inconclusive = no clear call, values can overlap the other calls; inactive = below about 7.3%;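 also: human Keap1 Kelch domain with fluorescein labeled Nrf2 9mer peptide probe; 0% = neutral control wells and 100% = peptide positive control; higher means more block of Keap1 binding to Nrf2 peptide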
* hit, by the source's call.

For Cc1ccc2nc3c(cc(C(N)=S)c(=N)n3CCCOC(C)C)c(=O)n2c1 the results were Casp6 inh 11.4, Glyco luc inh 36.8*, HDAC3 inhib -149.7, NSD2 inh 17.0, C-LANA FP 3.1 and Keap1 Nrf2 FP -8.8.
For CCNC(=O)C[C@H]1CC[C@@H]2[C@H](COc3ccc(NC(C)=O)cc3C(=O)N2C)O1 the results were Casp6 inh 1.9.
`C=CCN1C(=O)/C(=C/c2ccc(OCC(=O)O)cc2)S/C1=N/c1nccs1` gave Casp6 inh 38.2*, Glyco luc inh 0.7, NSD2 inh 1.3, C-LANA FP -1.2 and Keap1 Nrf2 FP -1.5.
`CN(C)C(=O)c1cccc(-c2ccc([C@H]3[C@@H](CO)N4CCCCN(S(C)(=O)=O)C[C@H]34)cc2)c1` gave Casp6 inh 0.5.
`CC12CN(C(=O)c3ccco3)CC(c3ccccc3)(CN(C(=O)c3ccco3)C1)C2=O` gave Glyco luc inh -2.1, HDAC3 inhib 0.0, NSD2 inh -0.7, C-LANA FP 0.4 and Keap1 Nrf2 FP 0.3.
O=C(OCC(=O)c1ccc[nH]1)c1ccc([N+](=O)[O-])cc1 was read as Casp6 inh 0.0, Glyco luc inh 2.3, HDAC3 inhib -1.5, NSD2 inh -1.4, C-LANA FP -2.0 and Keap1 Nrf2 FP 1.8.
Screening CC(=O)NC1C(=O)N(CCN2CCOCC2)c2ccc(Cl)cc21 (stereo unspecified) returned Casp6 inh 39.7*, Glyco luc inh 2.7, HDAC3 inhib -1.0, NSD2 inh -2.9, C-LANA FP -3.7 and Keap1 Nrf2 FP -2.7.
Screening CSc1ccc(C=NNc2ccc(S(=O)(=O)Nc3ccccc3C(=O)O)cc2[N+](=O)[O-])cc1 returned Casp6 inh 40.8*, Glyco luc inh 0.4, HDAC3 inhib inconclusive, NSD2 inh 3.1, C-LANA FP 2.9 and Keap1 Nrf2 FP -3.5.
`O=C(Nc1ccc(Cl)c(Cl)c1)N[C@H]1CC[C@@H](CCNC(=O)c2ccc(F)cc2)O[C@H]1CO` gave Casp6 inh 1.0.
Screening CSc1ccc(/C=C(\C(=O)O)c2ccc(S(=O)(=O)N3CCCC3)s2)cc1 returned Casp6 inh 45.5*, Glyco luc inh 0.7, HDAC3 inhib 4.0, NSD2 inh 25.7, C-LANA FP 9.9 and Keap1 Nrf2 FP -0.8.
O=C(CC1CCCC1)Nc1cccc(Br)c1 was read as Casp6 inh 0.3, Glyco luc inh -1.6, HDAC3 inhib -3.8, NSD2 inh -5.2, C-LANA FP 0.6 and Keap1 Nrf2 FP -0.3.
COc1ccc(NC2=C(NCCO)C(=O)c3ccccc3C2=O)cc1 was read as Casp6 inh 87.7*, Glyco luc inh 21.1, HDAC3 inhib -8.9, C-LANA FP 0.4 and Keap1 Nrf2 FP -4.2.
Screening CN1CCN(c2cc(N3CCN(C(=O)c4ccco4)CC3)c3c4c(onc24)-c2ccccc2C3=O)CC1 returned Glyco luc inh -9.5, HDAC3 inhib 1.6, C-LANA FP -0.3 and Keap1 Nrf2 FP -7.4.
Screening CN(C)CCN1C(=O)c2cccc3cc([N+](=O)[O-])cc(c23)C1=O returned Casp6 inh 1.9, Glyco luc inh 43.2*, NSD2 inh 8.5, C-LANA FP 1.1 and Keap1 Nrf2 FP 7.5.
For Cc1ccc(SC2=C(N(C)C)C(=O)c3ccccc3C2=O)cc1 the results were Casp6 inh 8.1, Glyco luc inh 6.7, NSD2 inh 92.9*, C-LANA FP 0.4 and Keap1 Nrf2 FP -0.4.
For Cc1cc(NC(=O)CSCc2ccc([N+](=O)[O-])cc2)no1 the results were Casp6 inh 0.0, Glyco luc inh 2.2, HDAC3 inhib 0.5, NSD2 inh 142.7*, C-LANA FP 0.7 and Keap1 Nrf2 FP -0.7.
CNC[C@H]1Oc2ccc(NC(=O)Nc3ccc(C(F)(F)F)cc3)cc2C(=O)N([C@@H](C)CO)C[C@@H]1C was read as Casp6 inh -3.7.
Screening OCCCCCN=c1cc(-c2ccccc2)oc2ccc(Cl)cc12 returned Glyco luc inh 50.9*, HDAC3 inhib 9.9, NSD2 inh 3.1, C-LANA FP -7.8 and Keap1 Nrf2 FP 5.5.
For CCCN(CCC)CCNC(=O)c1cc2c(-c3ccc(Cl)cc3)nn(C)c2s1 the results were Casp6 inh -12.4, Glyco luc inh 11.7, HDAC3 inhib -64.0, NSD2 inh 2.6, C-LANA FP -12.8 and Keap1 Nrf2 FP -3.9.
`COC(=O)C(=Cc1ccc(-c2ccsc2C(=O)OC)o1)C(=O)OC` gave Casp6 inh 1.1, Glyco luc inh 35.1*, HDAC3 inhib 4.7, NSD2 inh 0.6, C-LANA FP -1.7 and Keap1 Nrf2 FP 0.8.
`Nc1ccc(C(=O)O)cc1[N+](=O)[O-]` gave Casp6 inh 3.9, Glyco luc inh 0.0, HDAC3 inhib -2.9, C-LANA FP 2.2 and Keap1 Nrf2 FP -3.8.
For CC(C)c1c(C(=O)Nc2ccccc2)c(-c2ccccc2)c(-c2ccc(F)cc2)n1CC[C@@H](O)C[C@@H](O)CC(=O)O the results were Casp6 inh -3.9 and Glyco luc inh 80.3*.
For COCC(=O)N1[C@H](C#N)[C@H](c2ccccc2-c2ccccc2F)[C@@H]1CO the results were Casp6 inh 0.1.
Screening CCCNC(=O)[C@@H]1[C@@H](CO)[C@@H]2Cn3c(ccc(-c4cccc(OC)c4)c3=O)[C@@H]2N1Cc1nccs1 returned Casp6 inh -2.6.
`COc1cc(-c2noc(C)c2/C=C/c2ccc(OC(C)=O)cc2)cc(OC)c1OC` gave Casp6 inh -2.6, Glyco luc inh 27.1*, HDAC3 inhib -4.3, C-LANA FP -0.2 and Keap1 Nrf2 FP -7.6.
Screening CN1CCN(C(c2ccc(Cl)cc2)c2cc(Cl)c3cccnc3c2O)CC1 (stereo unspecified) returned Casp6 inh -9.4, Glyco luc inh 33.3*, HDAC3 inhib 8.4, NSD2 inh 1.0, C-LANA FP -0.1 and Keap1 Nrf2 FP -87.4.
Cc1ccc2nc(Cl)c(/C=C/C(=O)c3ccco3)cc2c1 was read as Casp6 inh -0.5, Glyco luc inh 42.4*, HDAC3 inhib 10.7, NSD2 inh -1.0, C-LANA FP 0.7 and Keap1 Nrf2 FP -2.1.
`COc1ccccc1C(=O)Nc1ccc2c(c1)C(=O)N(C)[C@@H]1CC[C@H](CC(=O)NCCc3ccncc3)O[C@H]1CO2` gave Casp6 inh -1.5.
For O=C(CN1C(=O)NC2(CCCCC2)C1=O)Nc1cccc(S(=O)(=O)N2CCCC2)c1 the results were Casp6 inh 5.4, Glyco luc inh 4.4, HDAC3 inhib 2.4, NSD2 inh 0.2, C-LANA FP 0.5 and Keap1 Nrf2 FP 0.7.
For COc1cc([N+](=O)[O-])c(OC)cc1Nc1ccccc1C(=O)O the results were Casp6 inh 29.2 and NSD2 inh 15.1.
Screening COc1cc(OC)c2nc(C)c3c(c2c1)N(c1ccc(O)cc1)CC3 returned Glyco luc inh 27.6*, HDAC3 inhib -7.6, NSD2 inh 3.9, C-LANA FP -0.2 and Keap1 Nrf2 FP 1.5.
COc1c(Cl)cc(C(=O)NN)cc1Cl was read as Casp6 inh 0.9, Glyco luc inh 3.0, HDAC3 inhib -3.9, NSD2 inh -3.5, C-LANA FP 0.2 and Keap1 Nrf2 FP -5.2.
